# Source: publication PMC11006913
# Residue numbers refer to the chain shown, from its start.
# Assays:
# Test in all cases: PBM; 200 nM protein, PBS
# Details in all cases: dsDNA, one strand shown
# HOXB4 [1] = target: HOXB4 (Homo sapiens, UniProt P17483 148-234)
# VENTX [2] = target: T1, VENTX (Homo sapiens, UniProt O95231 78-163, R121Q)
# T1 sequence: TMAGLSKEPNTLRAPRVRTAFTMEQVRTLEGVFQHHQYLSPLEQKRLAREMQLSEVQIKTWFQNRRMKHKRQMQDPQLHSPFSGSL
# HOXA4 [3] = target: HOXA4 (Homo sapiens, UniProt Q00056 201-287, W262R)
# Sequence of HOXA4 (Homo sapiens, UniProt Q00056 201-287, W262R) (Q00056 201-287 W262R): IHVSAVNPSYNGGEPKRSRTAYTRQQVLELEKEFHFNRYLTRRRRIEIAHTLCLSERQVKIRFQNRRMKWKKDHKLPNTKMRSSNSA
# VENTX [4] = target: T2, VENTX (Homo sapiens, UniProt O95231 78-163)
# T2 sequence: T1 sequence with Q44R
# VENTX [5] = target: T3, VENTX (Homo sapiens, UniProt O95231 78-163, Y115F)
# T3 sequence: T1 sequence with Y38F, Q44R
# HOXA2 [6] = target: HOXA2 (Homo sapiens, UniProt O43364 129-215, R185T)
# Sequence of HOXA2 (Homo sapiens, UniProt O43364 129-215, R185T) (O43364 129-215 R185T): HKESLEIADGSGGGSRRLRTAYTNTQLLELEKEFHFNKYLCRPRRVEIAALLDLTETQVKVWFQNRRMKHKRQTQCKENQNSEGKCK
# HOXA4 [7] = target: HOXA4 (Homo sapiens, UniProt Q00056 201-287, R217L)
# Sequence of HOXA4 (Homo sapiens, UniProt Q00056 201-287, R217L) (Q00056 201-287 R217L): as the sequence (Q00056 201-287 W262R) above, with R17L, R62W counted along it
# HOXB4 [8] = target: HOXB4 (Homo sapiens, UniProt P17483 148-234, V174I)
# Sequence of HOXB4 (Homo sapiens, UniProt P17483 148-234, V174I) (P17483 148-234 V174I): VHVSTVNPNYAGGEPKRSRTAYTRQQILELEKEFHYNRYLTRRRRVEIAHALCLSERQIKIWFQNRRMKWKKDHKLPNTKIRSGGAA
# HOXA2 [9] = target: HOXA2 (Homo sapiens, UniProt O43364 129-215, R185K)
# Sequence of HOXA2 (Homo sapiens, UniProt O43364 129-215, R185K) (O43364 129-215 R185K): as the sequence (O43364 129-215 R185T) above, with T57K counted along it
# HOXA4 [10] = target: HOXA4 (Homo sapiens, UniProt Q00056 201-287)
# Sequence of HOXA4 (Homo sapiens, UniProt Q00056 201-287) (Q00056 201-287): as the sequence (Q00056 201-287 W262R) above, with R62W counted along it
# VAX1 [11] = target: VAX1 (Homo sapiens, UniProt Q5SQQ9 86-172)
# Sequence of VAX1 (Homo sapiens, UniProt Q5SQQ9 86-172) (Q5SQQ9 86-172): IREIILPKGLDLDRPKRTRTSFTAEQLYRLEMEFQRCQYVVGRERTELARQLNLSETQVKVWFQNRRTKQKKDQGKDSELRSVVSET
# VAX1 [12] = target: VAX1 (Homo sapiens, UniProt Q5SQQ9 86-172, T142I)
# Sequence of VAX1 (Homo sapiens, UniProt Q5SQQ9 86-172, T142I) (Q5SQQ9 86-172 T142I): as the sequence (Q5SQQ9 86-172) above, with T57I counted along it
# HOXA2 [13] = target: HOXA2 (Homo sapiens, UniProt O43364 129-215, Y150S)
# Sequence of HOXA2 (Homo sapiens, UniProt O43364 129-215, Y150S) (O43364 129-215 Y150S): as the sequence (O43364 129-215 R185T) above, with Y22S, T57R counted along it
# HOXA4 [14] = target: HOXA4 (Homo sapiens, UniProt Q00056 201-287, W262F)
# Sequence of HOXA4 (Homo sapiens, UniProt Q00056 201-287, W262F) (Q00056 201-287 W262F): as the sequence (Q00056 201-287 W262R) above, with R62F counted along it
# HOXA2 [15] = target: HOXA2 (Homo sapiens, UniProt O43364 129-215)
# Sequence of HOXA2 (Homo sapiens, UniProt O43364 129-215) (O43364 129-215): as the sequence (O43364 129-215 R185T) above, with T57R counted along it
# VAX1 [16] = target: VAX1 (Homo sapiens, UniProt Q5SQQ9 86-172, K157R)
# Sequence of VAX1 (Homo sapiens, UniProt Q5SQQ9 86-172, K157R) (Q5SQQ9 86-172 K157R): as the sequence (Q5SQQ9 86-172) above, with K72R counted along it
# HOXB9 = HOXB9 (Homo sapiens, UniProt P17482 171-250, T197M)
# Sequence of HOXB9 (P17482 171-250 T197M): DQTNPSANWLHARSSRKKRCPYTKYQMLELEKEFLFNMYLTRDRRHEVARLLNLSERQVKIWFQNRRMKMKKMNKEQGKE
# HOXC9 [17] = target: HOXC9 (Homo sapiens, UniProt P31274 178-260, K195R)
# Sequence of HOXC9 (Homo sapiens, UniProt P31274 178-260, K195R) (P31274 178-260 K195R): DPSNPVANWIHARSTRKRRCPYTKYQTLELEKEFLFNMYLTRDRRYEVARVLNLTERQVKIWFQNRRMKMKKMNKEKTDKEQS
# HOXA7 [18] = target: HOXA7 (Homo sapiens, UniProt P31268 116-202)
# Sequence of HOXA7 (Homo sapiens, UniProt P31268 116-202) (P31268 116-202): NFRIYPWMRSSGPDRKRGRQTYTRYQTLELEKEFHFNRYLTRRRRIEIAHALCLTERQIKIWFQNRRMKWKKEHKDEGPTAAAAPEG
# PAX4 [19] = target: T4, PAX4 (Homo sapiens, UniProt O43316 9-242, R200K)
# T4 sequence: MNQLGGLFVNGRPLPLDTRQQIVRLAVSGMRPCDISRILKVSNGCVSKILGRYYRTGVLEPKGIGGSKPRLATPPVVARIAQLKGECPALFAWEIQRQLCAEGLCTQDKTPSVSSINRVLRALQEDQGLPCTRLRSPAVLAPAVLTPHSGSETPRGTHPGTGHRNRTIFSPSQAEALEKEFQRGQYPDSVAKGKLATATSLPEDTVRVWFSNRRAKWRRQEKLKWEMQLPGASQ
# HOXB6 [20] = target: HOXB6 (Homo sapiens, UniProt P17509 132-218, K202E)
# Sequence of HOXB6 (Homo sapiens, UniProt P17509 132-218, K202E) (P17509 132-218 K202E): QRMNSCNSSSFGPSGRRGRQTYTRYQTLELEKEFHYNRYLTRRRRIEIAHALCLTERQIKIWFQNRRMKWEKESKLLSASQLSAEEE
# ALX3 [21] = target: ALX3 (Homo sapiens, UniProt O95076 139-225, N203Q)
# Sequence of ALX3 (Homo sapiens, UniProt O95076 139-225, N203Q) (O95076 139-225 N203Q): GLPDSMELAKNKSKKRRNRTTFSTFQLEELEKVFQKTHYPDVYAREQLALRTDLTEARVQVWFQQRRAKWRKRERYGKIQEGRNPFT
# HOXD13 [22] = target: HOXD13 (Homo sapiens, UniProt P35453 263-343, T313R)
# Sequence of HOXD13 (Homo sapiens, UniProt P35453 263-343, T313R) (P35453 263-343 T313R): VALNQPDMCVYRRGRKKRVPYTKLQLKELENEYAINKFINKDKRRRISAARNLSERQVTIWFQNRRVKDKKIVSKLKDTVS
# PAX4 [23] = target: T5, PAX4 (Homo sapiens, UniProt O43316 9-242, R200Q)
# T5 sequence: T4 sequence with K192Q
# HOXC9 [24] = target: HOXC9 (Homo sapiens, UniProt P31274 178-260, R193K)
# Sequence of HOXC9 (Homo sapiens, UniProt P31274 178-260, R193K) (P31274 178-260 R193K): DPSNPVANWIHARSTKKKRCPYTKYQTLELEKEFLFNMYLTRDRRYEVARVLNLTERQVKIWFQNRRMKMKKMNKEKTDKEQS
# HOXD13 [25] = target: HOXD13 (Homo sapiens, UniProt P35453 263-343)
# Sequence of HOXD13 (Homo sapiens, UniProt P35453 263-343) (P35453 263-343): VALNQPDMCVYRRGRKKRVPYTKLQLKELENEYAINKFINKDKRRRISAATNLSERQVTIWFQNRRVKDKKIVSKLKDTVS
# PAX4 [26] = target: T6, PAX4 (Homo sapiens, UniProt O43316 9-242, F177Y)
# T6 sequence: T4 sequence with F169Y, K192R
# HOXD13 [27] = target: HOXD13 (Homo sapiens, UniProt P35453 263-343, T313A)
# Sequence of HOXD13 (Homo sapiens, UniProt P35453 263-343, T313A) (P35453 263-343 T313A): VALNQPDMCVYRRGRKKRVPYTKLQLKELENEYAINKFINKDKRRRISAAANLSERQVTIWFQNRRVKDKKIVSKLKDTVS
# HOXC9 [28] = target: HOXC9 (Homo sapiens, UniProt P31274 178-260, R222W)
# Sequence of HOXC9 (Homo sapiens, UniProt P31274 178-260, R222W) (P31274 178-260 R222W): as the sequence (P31274 178-260 R193K) above, with K16R, R45W counted along it
# ALX3 [29] = target: ALX3 (Homo sapiens, UniProt O95076 139-225, L168V)
# Sequence of ALX3 (Homo sapiens, UniProt O95076 139-225, L168V) (O95076 139-225 L168V): as the sequence (O95076 139-225 N203Q) above, with L30V, Q65N counted along it
# HESX1 = HESX1 (Homo sapiens, UniProt Q9UBX0 95-180, F115L)
# Sequence of HESX1 (Q9UBX0 95-180 F115L): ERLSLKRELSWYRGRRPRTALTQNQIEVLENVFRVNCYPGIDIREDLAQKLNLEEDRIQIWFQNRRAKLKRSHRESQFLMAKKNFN
# PAX4 [30] = target: T7, PAX4 (Homo sapiens, UniProt O43316 9-242, R227W)
# T7 sequence: T4 sequence with K192R, R219W
# HOXA7 [31] = target: HOXA7 (Homo sapiens, UniProt P31268 116-202, W177C)
# Sequence of HOXA7 (Homo sapiens, UniProt P31268 116-202, W177C) (P31268 116-202 W177C): as the sequence (P31268 116-202) above, with W62C counted along it
# ALX3 [32] = target: ALX3 (Homo sapiens, UniProt O95076 139-225, N203S)
# Sequence of ALX3 (Homo sapiens, UniProt O95076 139-225, N203S) (O95076 139-225 N203S): as the sequence (O95076 139-225 N203Q) above, with Q65S counted along it
# HOXB6 [33] = target: HOXB6 (Homo sapiens, UniProt P17509 132-218)
# Sequence of HOXB6 (Homo sapiens, UniProt P17509 132-218) (P17509 132-218): as the sequence (P17509 132-218 K202E) above, with E71K counted along it
# PRRX1 [34] = target: PRRX1 (Homo sapiens, UniProt P54821 80-166, F113S)
# Sequence of PRRX1 (Homo sapiens, UniProt P54821 80-166, F113S) (P54821 80-166 F113S): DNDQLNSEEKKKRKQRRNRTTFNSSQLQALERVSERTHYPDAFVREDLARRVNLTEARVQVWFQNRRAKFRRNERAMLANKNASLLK
# PRRX1 [35] = target: PRRX1 (Homo sapiens, UniProt P54821 80-166)
# Sequence of PRRX1 (Homo sapiens, UniProt P54821 80-166) (P54821 80-166): as the sequence (P54821 80-166 F113S) above, with S34F counted along it
# Sequence of HOXB4 (Homo sapiens, UniProt P17483 148-234) (P17483 148-234): as the sequence (P17483 148-234 V174I) above, with I27V counted along it
sequence,measurement,setting,value
CTAATGAG,binding signal,HOXB4 [1],"13 upbm affinity estimate (log intensity, higher = more binding, comparable within an allelic series)"
same,binding signal,VENTX [2],"11.9 upbm affinity estimate (log intensity, higher = more binding, comparable within an allelic series)"
same,binding signal,HOXA4 [3],"10.5 upbm affinity estimate (log intensity, higher = more binding, comparable within an allelic series)"
same,binding signal,VENTX [4],"12.6 upbm affinity estimate (log intensity, higher = more binding, comparable within an allelic series)"
same,binding signal,VENTX [5],"12 upbm affinity estimate (log intensity, higher = more binding, comparable within an allelic series)"
same,binding signal,HOXA2 [6],"13.3 upbm affinity estimate (log intensity, higher = more binding, comparable within an allelic series)"
same,binding signal,HOXA4 [7],"11.8 upbm affinity estimate (log intensity, higher = more binding, comparable within an allelic series)"
same,binding signal,HOXB4 [8],"13.6 upbm affinity estimate (log intensity, higher = more binding, comparable within an allelic series)"
same,binding signal,HOXA2 [9],"13.6 upbm affinity estimate (log intensity, higher = more binding, comparable within an allelic series)"
same,binding signal,HOXA4 [10],"13.8 upbm affinity estimate (log intensity, higher = more binding, comparable within an allelic series)"
same,binding signal,VAX1 [11],"13.6 upbm affinity estimate (log intensity, higher = more binding, comparable within an allelic series)"
same,binding signal,VAX1 [12],"13.3 upbm affinity estimate (log intensity, higher = more binding, comparable within an allelic series)"
same,binding signal,HOXA2 [13],"10.6 upbm affinity estimate (log intensity, higher = more binding, comparable within an allelic series)"
same,binding signal,HOXA4 [14],"11.6 upbm affinity estimate (log intensity, higher = more binding, comparable within an allelic series)"
same,binding signal,HOXA2 [15],"12.8 upbm affinity estimate (log intensity, higher = more binding, comparable within an allelic series)"
same,binding signal,VAX1 [16],"13.4 upbm affinity estimate (log intensity, higher = more binding, comparable within an allelic series)"
TATTAATA,binding signal,HOXB4 [1],"12.7 upbm affinity estimate (log intensity, higher = more binding, comparable within an allelic series)"
same,binding signal,HOXB9,"10.1 upbm affinity estimate (log intensity, higher = more binding, comparable within an allelic series)"
same,binding signal,HOXC9 [17],"12.6 upbm affinity estimate (log intensity, higher = more binding, comparable within an allelic series)"
same,binding signal,HOXA7 [18],"11.2 upbm affinity estimate (log intensity, higher = more binding, comparable within an allelic series)"
same,binding signal,PAX4 [19],"11.7 upbm affinity estimate (log intensity, higher = more binding, comparable within an allelic series)"
same,binding signal,HOXB6 [20],"10 upbm affinity estimate (log intensity, higher = more binding, comparable within an allelic series)"
same,binding signal,HOXB4 [8],"13.3 upbm affinity estimate (log intensity, higher = more binding, comparable within an allelic series)"
same,binding signal,ALX3 [21],"8.75 upbm affinity estimate (log intensity, higher = more binding, comparable within an allelic series)"
same,binding signal,HOXD13 [22],"10.9 upbm affinity estimate (log intensity, higher = more binding, comparable within an allelic series)"
same,binding signal,PAX4 [23],"11.9 upbm affinity estimate (log intensity, higher = more binding, comparable within an allelic series)"
same,binding signal,HOXC9 [24],"12.5 upbm affinity estimate (log intensity, higher = more binding, comparable within an allelic series)"
same,binding signal,HOXD13 [25],"11.9 upbm affinity estimate (log intensity, higher = more binding, comparable within an allelic series)"
same,binding signal,PAX4 [26],"11.1 upbm affinity estimate (log intensity, higher = more binding, comparable within an allelic series)"
same,binding signal,HOXD13 [27],"12 upbm affinity estimate (log intensity, higher = more binding, comparable within an allelic series)"
same,binding signal,HOXC9 [28],"11.1 upbm affinity estimate (log intensity, higher = more binding, comparable within an allelic series)"
same,binding signal,ALX3 [29],"9.77 upbm affinity estimate (log intensity, higher = more binding, comparable within an allelic series)"
same,binding signal,HESX1,"8.46 upbm affinity estimate (log intensity, higher = more binding, comparable within an allelic series)"
same,binding signal,PAX4 [30],"11.2 upbm affinity estimate (log intensity, higher = more binding, comparable within an allelic series)"
same,binding signal,HOXA7 [31],"9.08 upbm affinity estimate (log intensity, higher = more binding, comparable within an allelic series)"
same,binding signal,ALX3 [32],"8.79 upbm affinity estimate (log intensity, higher = more binding, comparable within an allelic series)"
same,binding signal,HOXB6 [33],"11.7 upbm affinity estimate (log intensity, higher = more binding, comparable within an allelic series)"
AGTCATTA,binding signal,HOXB4 [1],"13.1 upbm affinity estimate (log intensity, higher = more binding, comparable within an allelic series)"
same,binding signal,VENTX [2],"11.7 upbm affinity estimate (log intensity, higher = more binding, comparable within an allelic series)"
same,binding signal,HOXA4 [3],"10.6 upbm affinity estimate (log intensity, higher = more binding, comparable within an allelic series)"
same,binding signal,HOXA7 [18],"11.5 upbm affinity estimate (log intensity, higher = more binding, comparable within an allelic series)"
same,binding signal,PRRX1 [34],"10.4 upbm affinity estimate (log intensity, higher = more binding, comparable within an allelic series)"
same,binding signal,VENTX [5],"11.7 upbm affinity estimate (log intensity, higher = more binding, comparable within an allelic series)"
same,binding signal,HOXB6 [20],"9.89 upbm affinity estimate (log intensity, higher = more binding, comparable within an allelic series)"
same,binding signal,HOXA2 [6],"12.9 upbm affinity estimate (log intensity, higher = more binding, comparable within an allelic series)"
same,binding signal,HOXA4 [7],"12.5 upbm affinity estimate (log intensity, higher = more binding, comparable within an allelic series)"
same,binding signal,HOXB4 [8],"13.7 upbm affinity estimate (log intensity, higher = more binding, comparable within an allelic series)"
same,binding signal,HOXA2 [9],"13.5 upbm affinity estimate (log intensity, higher = more binding, comparable within an allelic series)"
same,binding signal,HOXA4 [10],"13.9 upbm affinity estimate (log intensity, higher = more binding, comparable within an allelic series)"
same,binding signal,VAX1 [11],"13.1 upbm affinity estimate (log intensity, higher = more binding, comparable within an allelic series)"
same,binding signal,VAX1 [12],"13 upbm affinity estimate (log intensity, higher = more binding, comparable within an allelic series)"
same,binding signal,HOXA2 [13],"10.9 upbm affinity estimate (log intensity, higher = more binding, comparable within an allelic series)"
same,binding signal,HOXA7 [31],"8.85 upbm affinity estimate (log intensity, higher = more binding, comparable within an allelic series)"
same,binding signal,HOXA4 [14],"12 upbm affinity estimate (log intensity, higher = more binding, comparable within an allelic series)"
same,binding signal,PRRX1 [35],"12.7 upbm affinity estimate (log intensity, higher = more binding, comparable within an allelic series)"
same,binding signal,HOXA2 [15],"12.7 upbm affinity estimate (log intensity, higher = more binding, comparable within an allelic series)"
same,binding signal,VAX1 [16],"12.9 upbm affinity estimate (log intensity, higher = more binding, comparable within an allelic series)"
same,binding signal,HOXB6 [33],"11.7 upbm affinity estimate (log intensity, higher = more binding, comparable within an allelic series)"
